# Screens from PubChem.
# This is a sample that favours compounds with a hit; in the whole collection about 17% have one here.
# HT1080 IDH1KD tx = HT-1080 IDH1 knockdown cell toxicity (counter line) | HT-1080 IDH1 knockdown viability, ATP luminescence, 48 h | Potency, µM (doses to about 46.1 µM), without a hit: at the top dose activity, negative = toxicity, actives largely listed as cytotoxic | 360,000 tested, 2% active | AID 686971;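 also: 0% = DMSO wells and -100% = cell-free medium wells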
#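 Assay cells: HT-1080 with IDH1 knockdown, 750 per well, RPMI/5% FBS. Exposure: 48 h at 37 °C following 2 h pre-incubation. Read: CellTiter-Glo luminescence; fitted concentration-response, curve class assigned.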
# HepG2 viability = kills HepG2 cells in TGF-b inhibitor counter-screen; HepG2 CAGA-GFP viability, ATP luminescence, 18 h; Potency, µM (highest dose often 46.1 µM), inactives show top-dose activity change, negative = cytotoxicity, most hits filed as cytotoxic; 410,000 tested, 0.76% active
#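 HepG2 CAGA-GFP cells (1000/well, DMEM with 1% FBS) received compound, then TGF-beta at 500 pg/mL final, and were incubated 18 hours at 37 degrees C. Viability was read by CellTiter-Glo luminescence. Media-only wells were set as complete cell-killing and DMSO as no toxicity.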
# TDP1 cell noCPT = qHTS for Inhibitors of human tyrosyl-DNA phosphodiesterase 1 (TDP1): qHTS in cells in absence of CPT; AID 686978, 2013; 420,000 tested, 15% active; Potency, µM (highest dose often 46.2 µM), inactives show at the highest dose activity change, negative = growth inhibition, most hits filed as inhibitors; DT40 Tdp1-/- hTDP1 cells, no CPT, ATP luminescence, 48 h; also: % is scaled to controls: 0 for no effect and ±100 for the full control effect; nearly all actives have a fitted effect of over 55% in size
#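 Chicken DT40 Tdp1-/- cells stably complemented with human TDP1 were seeded at 400 cells/well with DMSO in place of 20 nM camptothecin. After compound pinning, cells grew at least 48 hr at 37 °C; viability read by CellTiter-Glo luminescence.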
# DT40 TDP1 CPT = DT40-hTDP1 cell growth loss with CPT; chicken DT40 Tdp1-/-;hTDP1 cells + 20 nM CPT, ATP luminescence, 48 h; Potency, µM (titrated, usually from 46.2 µM), for the others: at the top dose activity change, negative = growth inhibition, most hits filed as inhibitors; 420,000 tested, 12% active; also: % is scaled to controls: 0 for no effect and ±100 for the full control effect; nearly all actives have a fitted effect of over 55% in size
#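 Chicken DT40 Tdp1-/- cells stably complemented with human TDP1 were seeded at 400 cells/well in medium containing 20 nM camptothecin, exposed to pin-transferred compounds, and grown at 37 °C for at least 48 hr. Viability was read as ATP luminescence.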
# HT1080NT lethal = kills 2HG-producing HT-1080-NT fibrosarcoma cells | 360,000 tested, 1.6% active | HT-1080-NT fibrosarcoma viability, CellTiter-Glo ATP luminescence, 48 h | AID 686970 | Potency, µM (series often up to 46.1 µM), for inactives: at the highest dose activity, negative = less viability, hits mostly cytotoxic;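 also: NT is the 2HG producing partner of a matched IDH1 knockdown line; 0% = DMSO-treated cells and -100% = media-only wells without cells; nearly all actives have a fitted effect of over 55% in size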
#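 Viability of the 2HG-overproducing fibrosarcoma line after 48 hours of compound exposure at 37 degrees C was determined by luminescence with CellTiter-Glo, and concentration-effect curves were then fitted and categorized.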
# TGFb inhibitor = blocks TGF-b signaling. Potency, µM (highest dose often 46.1 µM), inactives show top-dose activity, negative = inhibition, usual class: inhibitors. 410,000 tested, 1.2% active. HepG2 CAGA-GFP TGF-b/SMAD3 reporter, GFP fluorescence, 18 h; TGF-beta stimulated, 500 pg/mL final; also: % is scaled to controls: 0 for no effect and ±100 for the full control effect; nearly all actives have a fitted effect of over 65% in size
#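 TGF-beta reporter screen: HEPG2 CAGA-GFP, 1% FBS, 500 pg/mL TGF-beta final, 18 h; per-cell GFP summed per well; curves fitted and categorized by class.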
# * hit, by the source's call; ? = inconclusive; . = no result given; [ ] = another dose, or the depositor's remark. Calls follow the shape of the dose curve; as a rule, active = well fitted curve in the direction sought with a large enough effect; inconclusive = small, poorly fitted or top-dose-only effect, or another doubt; inactive = no such curve, though single readings can be large; an effect the other way counts as inactive or inconclusive. Potency is read from the fitted curve at half-maximal effect.
SMILES,HT1080 IDH1KD tx,HepG2 viability,TDP1 cell noCPT,DT40 TDP1 CPT,HT1080NT lethal,TGFb inhibitor
O=C(COc1ccc(Cl)cc1Cl)Nc1cccc2cccnc12,.,-10%,-17%,-25%,.,?
COc1cc(OC)cc(N(C(=O)c2ccco2)C(C(=O)NC2CCCC2)c2ccc(N3CCOCC3)cc2)c1 (configuration not stated),14%,-3%,-8%,2%,12%,20%
CC1CC(C)CN(CCCSc2ccccc2)C1 (configuration not stated),-2%,-19%,-15%,-14%,-8%,-1%
Cc1ccc2[nH]c(=O)c3cc(C(=O)NCCC(C)C)sc3c2c1,22%,-18%,?,?,?,-8%
Cc1ccc2c(=O)cc(C(=O)Nc3c(C(=O)c4ccccc4)oc4ccccc34)oc2c1,.,-66%,2%,-9%,.,2%
Cc1ccc(S(=O)(=O)c2nc(-c3cccc(C)c3)oc2N2CCN(c3ccccc3)CC2)cc1,.,-5%,1.5µM*,?,.,2%
Cc1ccc2c(c1)c1c(c(=O)n(-c3ccccc3C)c(=O)n1CC(=O)c1ccc(Cl)cc1)n2C,.,-2%,?,?,.,0%
N#Cc1ccccc1S(=O)(=O)N1CCC(C(=O)NCc2ccccc2CN2CCCC2)CC1,9%,-1%,-24%,-30%,-11%,6%
COc1cc(NC(=O)c2ccc(-c3cn[nH]c3)c3ccoc23)cc(OC)c1OC,3%,-26%,13µM*,12µM*,-1%,32%
Cc1ccc(OCC(=O)Nc2c(C)ccc3nsnc23)cc1,9%,-17%,?,-25%,-4%,-21%
S=c1sc2ccccc2n1CCc1ccncc1,9%,-40%,-27%,?,0%,?
Cc1ccc(-c2nn(C)c(=O)c3ccccc23)cc1S(=O)(=O)N1CCCC1,-10%,-1%,?,15µM*,-2%,8%
CC(C)(C)c1ccc(C(=O)N2CCC(c3nc4ccccc4o3)CC2)cc1,.,-25%,15µM*,21µM*,.,?
CN(c1ccccc1)S(=O)(=O)c1cccc(NC(=O)CCNC(=O)c2ccc(Cl)cc2)c1,-18%,-16%,?,23µM*,-11%,?
Cc1cccc(C(=O)NCC(=O)OCc2cc(=O)n3nc(C4CCCCC4)sc3n2)c1,.,6%,1%,2%,.,-8%
Cc1c(Cl)cccc1NC(=O)CSc1ncnc2c1cnn2CCc1ccccc1,6%,-23%,?,-27%,15%,10%
CCn1c(C(=O)O)c(CC(=O)Nc2ccc(Br)cc2C)c2ccccc21,-13%,3%,26%,-16%,-18%,0%
S=c1[nH]cnc2sc(Nc3ccccc3)nc12,-10%,11%,15µM*,15µM*,-8%,1%
COc1ccc(OC)c(NC(=O)Cc2coc3ccc(C)cc23)c1,-6%,3%,?,?,10%,-3%
O=S(=O)(c1cccc2cnccc12)N1CCNCC1,-19%,-23%,?,?,?,17%
C[C@H](CO)N1C[C@H](C)[C@@H](CN(C)C(=O)c2ccc(F)cc2)Oc2cc(Br)ccc2S1(=O)=O,-20%,7%,13µM*,26µM*,-7%,28%
CC1(C)CC(=O)C2=C(C1)NC(Nc1nc3ccccc3o1)=NC2c1cccnc1 (configuration not stated),.,4%,-26%,?,.,-4%
CN1C(=O)c2ccccc2Sc2ccc(NC(=O)COc3ccc(F)cc3)cc21,.,-16%,7.3µM*,16µM*,.,-8%
CCC1CN(C(=O)N2CCC(C(=O)N3CCN(c4cc(C)ccc4C)CC3)CC2)c2ccccc2O1 (configuration not stated),.,-73%,15µM*,16µM*,.,10µM*
CCC(C(=O)Nc1ccc(C(C)C)cc1)n1nc(C)n2c(cc3cc(C)ccc32)c1=O (configuration not stated),.,-3%,?,23µM*,.,?
SMILES,HT1080 IDH1KD tx,HepG2 viability,TDP1 cell noCPT,DT40 TDP1 CPT,HT1080NT lethal,TGFb inhibitor
CCS(=O)(=O)NCCCc1ccccc1,4%,-6%,?,21µM*,9%,-2%
O=Cc1cc2ccccc2nc1SCCCF,7.3µM*,-1%,4.6µM*,?,16µM*,-13%
S=c1[nH]nc(-c2ccc3ccccc3n2)n1-c1cc(Cl)cc(Cl)c1,9%,8%,16µM*,?,1%,-13%
O=C(Nc1nnc(-c2ccccc2)s1)C1CCCN(C(=O)c2ccoc2)C1 (configuration not stated),.,1%,-25%,?,.,5%
Cc1cc(C(=O)N2CCc3ccccc3C2)no1,28%,-1%,-1%,15%,?,-6%
O=C(Nc1nnc(S(=O)(=O)N2CCCCC2)s1)c1cccc(Br)c1,1%,-26%,15µM*,23µM*,-4%,-13%
CCOc1cccc(/C=C(/C#N)c2nc3ccccc3[nH]2)c1OCC(=O)O,15%,-13%,-4%,15%,24%,-30%
FC(F)C(F)(F)Oc1cccc(Nc2nccn3c(-c4ccc5ccccc5c4)cnc23)c1,?,-10%,23µM*,?,-20%,2%
COc1ccccc1CNC(=O)C1CCN(C2=NS(=O)(=O)C(c3ccc(C)c(C)c3)=C2C)CC1,.,-59%,18µM*,16µM*,.,?
CCOC(=O)c1cnc2c(ccc3ccccc32)c1Nc1ccc(Cl)cc1,.,-54%,-24%,-16%,.,-2%
O=C(Nc1ccc2oc(-c3cccc4c(Br)cccc34)nc2c1)c1ccc(F)cc1,.,2%,10µM*,?,.,9%
C(=Nc1ccc(/C=C/c2ccnc3ccccc23)cc1)c1ccco1,.,-30%,13µM*,16µM*,.,-2%
COc1cccc(Cn2c(=O)cnc3cnc(Oc4ccccc4)nc32)c1,.,.,-12%,-5%,.,.
C=CC[n+]1ccc(/C=C2\C=Cc3cc(C)ccc3N2CC)c2ccccc21,4.1µM*,-47%,0.21µM*,0.29µM*,5.8µM*,2.8µM*
CCOc1ccc(C(=O)OCc2cc(=O)n3cc(C)sc3n2)cc1,.,0%,4%,-1%,.,?
